Measured values reported in PubChem BioAssay AID1851 (National Center for Advancing Translational Sciences (NCATS), 2009).
Hit rate of the full screen: of about 16,000 compounds, about 5,700 (36%) were called active. Another 24% or so got no clear call; they are omitted. Some of the results follow. A number with no mark means an inactive call. The call rests on the fitted dose curve; in most records, active means well fitted curve in the direction sought with a large enough effect; inconclusive means small, poorly fitted or top-dose-only effect, or effect the other way; inactive means no such curve, though single readings can be large or run the other way.

biological target: Cytochrome P450 1A2 (Homo sapiens) (UniProt P05177); assay: Cytochrome panel assay with activity outcomes; details: recombinant CYP, pro-luciferin dealkylation, luminescence, p450-cyp1a2; series mostly up to 57.1 µM; activity, negative = inhibition: at the top concentration
Sequence (P05177 whole entry, looked up): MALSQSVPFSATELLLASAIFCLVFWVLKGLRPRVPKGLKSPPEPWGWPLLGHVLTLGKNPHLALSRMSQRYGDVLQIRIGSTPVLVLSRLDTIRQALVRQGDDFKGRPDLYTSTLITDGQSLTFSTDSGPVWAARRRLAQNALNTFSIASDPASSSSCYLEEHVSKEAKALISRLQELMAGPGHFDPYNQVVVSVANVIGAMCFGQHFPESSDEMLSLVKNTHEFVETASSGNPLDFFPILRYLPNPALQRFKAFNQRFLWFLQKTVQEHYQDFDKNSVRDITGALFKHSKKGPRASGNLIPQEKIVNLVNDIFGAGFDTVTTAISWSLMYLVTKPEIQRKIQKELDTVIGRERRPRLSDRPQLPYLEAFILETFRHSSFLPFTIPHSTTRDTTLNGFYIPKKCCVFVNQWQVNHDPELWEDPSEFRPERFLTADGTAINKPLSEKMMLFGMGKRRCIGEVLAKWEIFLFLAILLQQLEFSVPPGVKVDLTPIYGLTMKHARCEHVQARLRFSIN
On the % scale 0 is the no-effect control and ±100 the full control effect.

Q: O=C(CSc1nc2ccccc2[nH]1)Nc1c(F)cccc1F was tested. Which AC50 did it give?
A: The AC50 was 8910 nM (active).

Q: CO[C@@H]1COC(=O)[C@H]2CCCN2C(=O)[C@@H](C)COC(=O)CCC[C@H]1C was tested. Which activity, negative = inhibition did it give?
A: The activity, negative = inhibition was 6.36% [at 11.4 µM].

Q: With CCC(C)C1NC(=S)N(C2CCCCC2)C1=O (configuration not stated) as the molecule, how does the “activity, negative = inhibition” value read?
A: Its value is -15.6%.

Q: For CN1CCc2nc(N)nc(-c3nc(N)nc4c3CN(C)CC4)c2C1, which activity, negative = inhibition is on record?
A: Its activity, negative = inhibition is -3.87% [at 2.29 µM].

Q: How did the “activity, negative = inhibition” value turn out when C[C@@]12CCC(=O)C=C1CC[C@@H]1[C@@H]2[C@H](O)C[C@]2(C)[C@@H]1CC[C@]2(O)C(=O)CO was run?
A: The value was -6.61% [at 25.6 µM].

Q: For CNc1cc(CSC)nc(SCc2ccc(Cl)c(Cl)c2)n1, which AC50 is on record?
A: Its AC50 is 4470 nM (active).

Q: With CO/N=C\[C@@H](OC)[C@H](C)/C=C\CC(=O)OC as the molecule, how does the “activity, negative = inhibition” value read?
A: The value was -3.46% [at 11.4 µM].

Q: Cc1cccn2c(/C=N/OCc3cccc(F)c3)c(-c3ccc(Cl)cc3)nc12 was tested. Which AC50 did it give?
A: Its AC50 is 2000 nM (active).

Q: With COC(=O)c1ccccc1N/C=C1\CCc2c(c(C)nn2-c2ccccn2)C1=O as the molecule, how does the AC50 read?
A: The AC50 was 6310 nM (active).

Q: For CC(C)[C@H](N)c1nnc(SC/C=C/c2ccccc2)o1, which AC50 is on record?
A: The AC50 was 631 nM (active).

Q: How did the “activity, negative = inhibition” value turn out when CCN1CCN(C(c2ccccn2)c2c(NC(=O)c3ccccc3)sc(C)c2C)CC1 (configuration not stated) was run?
A: The value was -13.5%.

Q: For Cc1c(NC(=O)C2CCN(S(=O)(=O)c3ccc(Cl)cc3)CC2)c(=O)n(-c2ccccc2)n1C, which “activity, negative = inhibition” value is on record?
A: The value was 15.2%.

Q: With O=c1c(CCc2ccccc2)nc2cncnc2n1C1CC1 as the molecule, how does the AC50 read?
A: Its AC50 is 6310 nM (active).

Q: How did the “activity, negative = inhibition” value turn out when Nc1cc(=O)[nH]c(N)n1 was run?
A: Its value is -20.6%.

Q: How did the AC50 turn out when S=C1N(c2ccccc2)C(c2ccc(Cl)cc2)N2CCCN12 (configuration not stated) was run?
A: The AC50 was 4470 nM (active).

Q: With C1CCN(CC[C@@H]2CCCCN2)CC1 as the molecule, how does the activity, negative = inhibition read?
A: Its activity, negative = inhibition is -7.33% [at 11.4 µM].

Q: With CCOC(=O)[C@H](N)/C=C(\C)CP(=O)(O)O as the molecule, how does the “activity, negative = inhibition” value read?
A: The value was -17.3%.

Q: For CCNc1ncc2nc(C)c(=O)n(C3CC3)c2n1, which AC50 is on record?
A: The AC50 was 5010 nM (active).

Q: For COc1ccccc1OCCn1cc(C(=O)c2ccco2)c2ccccc21, which AC50 is on record?
A: The AC50 was 2510 nM (active).

Q: Which “activity, negative = inhibition” value does the source give for CN(C)CCNC(=S)Nc1cccc(Cl)c1 here?
A: The value was -24.8%.

Q: For C[C@]12CC[C@H]3c4ccc(O)cc4CC[C@@H]3[C@H]1C/C(=N/O)[C@H]2O, which activity, negative = inhibition is on record?
A: Its activity, negative = inhibition is -12.7% [at 11.4 µM].

Q: O=C(/C=C/c1ccccc1Cl)NCCN1CCOCC1 was tested. Which “activity, negative = inhibition” value did it give?
A: Its value is -27.1%.

Q: For CN(C)Cc1ccccc1-c1cc(NC2CC2)ncn1, which AC50 is on record?
A: The AC50 was 12600 nM (active).

Q: For O=C(Nc1ccccc1)N1CCCC2(CCN(C(=O)c3cnccn3)CC2)C1, which “activity, negative = inhibition” value is on record?
A: Its value is 3.93%.

Q: With COc1ccc(N(CC(=O)NCc2cccc(OC)c2)S(=O)(=O)c2c(C)noc2C)cc1 as the molecule, how does the “activity, negative = inhibition” value read?
A: The value was -21.9%.

Q: c1ccc(CNc2nc(-c3ccoc3)nc3ccccc23)cc1 was tested. Which AC50 did it give?
A: Its AC50 is 631 nM (active).

Q: How did the AC50 turn out when O=C(O)CCCc1ccc2ccc3ccccc3c2c1 was run?
A: The AC50 was 2000 nM (active).

Q: For Cc1ccccc1-c1nc(Nc2ccncc2)c2ccccc2n1, which AC50 is on record?
A: The AC50 was 794 nM (active).

Q: How did the AC50 turn out when c1cncc(-c2nc(NCc3cccs3)c3ccccc3n2)c1 was run?
A: Its AC50 is 316 nM (active).

Q: For Cc1nc2c(OCc3ccccc3)cccn2c1CC#N, which AC50 is on record?
A: Its AC50 is 398 nM (active).

Q: COc1ccc(/C=C/C(=O)Nc2cc(C(F)(F)F)ccc2Cl)cc1 was tested. Which AC50 did it give?
A: Its AC50 is 447 nM (active).

Q: With C=CCn1c(SC(C)C(=O)NCc2ccc3c(c2)OCO3)nc2scc(-c3ccccc3)c2c1=O (configuration not stated) as the molecule, how does the AC50 read?
A: Its AC50 is 10000 nM (active).

Q: For CCc1c(C(C)O)oc2ccc3c(C)cc(=O)oc3c12 (configuration not stated), which AC50 is on record?
A: The AC50 was 282 nM (active).

Q: c1ccc([C@@H]2CN3CCSC3=N2)cc1 was tested. Which “activity, negative = inhibition” value did it give?
A: Its value is -10.1%.

Q: For Nc1nc(SCC(=O)O)[nH]c(=O)c1N, which activity, negative = inhibition is on record?
A: The activity, negative = inhibition was -10.3% [at 11.4 µM].

Q: For CC(C)[C@H]1C(=O)C(C(N)=O)=C(O)[C@]2(O)C(=O)C3=C(O)c4c(O)ccc(N(C)C)c4C[C@H]3C[C@@H]12, which “activity, negative = inhibition” value is on record?
A: Its value is -1.01%.

Q: For O=C(O)c1ccc(S(=O)(=O)N=Nc2c(O)[nH]c3ccccc23)cc1, which activity, negative = inhibition is on record?
A: Its activity, negative = inhibition is -11.7% [at 11.4 µM].

Q: O=C1CCCc2ccccc2N1Cc1cccc(Cl)c1 was tested. Which AC50 did it give?
A: Its AC50 is 12600 nM (active).

Q: Which AC50 does the source give for O=C(Cc1ccccc1)N/N=C/c1cc(Br)c(Br)o1 here?
A: The AC50 was 2240 nM (active).

Q: How did the AC50 turn out when c1ccc(NN(Cc2cnccn2)c2ccccc2)cc1 was run?
A: The AC50 was 2000 nM (active).

Q: How did the “activity, negative = inhibition” value turn out when CC(C)(C)NC(=O)Cn1cnc([N+](=O)[O-])n1 was run?
A: Its value is 18.8%.

Q: CS(=O)(=O)Nc1cccc(-c2ccc3ncnc(NCCN4CCOCC4)c3c2)c1 was tested. Which AC50 did it give?
A: The AC50 was 25100 nM (active).

Q: With O=C(CNC(=O)c1ccccn1)N/N=C/c1ccccc1 as the molecule, how does the AC50 read?
A: The AC50 was 4470 nM (active).

Q: How did the AC50 turn out when Cc1noc(C)c1-c1nc(N2CCN(C)CC2)c2ccccc2n1 was run?
A: The AC50 was 316 nM (active).

Q: How did the AC50 turn out when Cc1ccc(-c2cccc(OC(=O)c3ccccc3F)c2)cc1 was run?
A: The AC50 was 1260 nM (active).

Q: Which activity, negative = inhibition does the source give for O=C1[C@H]2[C@H]3[C@H](O)[C@H](O)C/C(=N/OCc4ccccc4)[C@@H]3CC[C@@H]2C(=O)N1C[C@@H]1CCCO1 here?
A: The activity, negative = inhibition was 1.8% [at 11.4 µM].

Q: With O=C(O)C[C@H](Cc1ccccc1)C(=O)O as the molecule, how does the activity, negative = inhibition read?
A: The activity, negative = inhibition was -4.07% [at 11.4 µM].
